# Data reported in PubChem BioAssay AID449762 (Southern Research Specialized Biocontainment Screening …, 2010).
# “And” between values parts separate entries of the source, which are not always exact repeats. Equal values may be shown once. Screen size: about 330,000 compounds; about 1,900 (0.58%) were called active. About 4% were inconclusive and are not listed. A selection follows. Results with a measured potency or affinity are listed apart. Unmarked numbers belong to inactive results. Cut-off read from the data, not from the text of the source: inconclusive = inhibition above about 70% without an active follow-up result; inactive = below that.
# Experiment: M. tuberculosis growth inhibition, HTS (AID 449762);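 note: bacterial growth assessed after seven days of incubation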
# Conditions: M. tuberculosis H37Rv growth inhibition, 7H9 media; at 25 µM; hits give high values
row,Compound,inhibition
1,Cc1ccc(C)c(C(=O)n2cnnc2N)c1,-9.61%
2,NC(=O)C1c2ccccc2Oc2ccccc21,-5.49%
3,Cc1cc(C)nc(N2CCCC(C(=O)NC(C)C)C2)n1 (centres undefined),0.18%
4,O=C(NC(NC(=S)Nc1cc(Cl)ccc1Cl)C(Cl)(Cl)Cl)c1ccco1 (centres undefined),11.3%
5,O=C(Nc1cc(Cl)ccc1Cl)c1ccco1,-6.05%
6,COc1ccc(NC(=O)Nc2ccc3c(c2)C(=O)N([C@H](C)CO)C[C@H](C)[C@@H](CN(C)S(=O)(=O)c2cccs2)O3)cc1,2.72%
7,C[C@H](CO)N1C[C@H](C)[C@@H](CN(C)S(=O)(=O)c2cccs2)Oc2ccc(NC(=O)Nc3ccccc3)cc2C1=O,-4.72%
8,CCCc1nc2nc(C)c(NS(=O)(=O)c3ccc(Cl)cc3)c(=O)n2[nH]1,-4.54%
9,CC(C)=NNc1nc2c(c(=O)n(C)c(=O)n2C)n1CCc1ccccc1,-14.4%
10,Cc1ccc(/C=C/S(=O)(=O)NCC(=O)OCC(=O)NCc2ccccc2)cc1,6.29%
11,Cc1ccc(/C=C/S(=O)(=O)NCC(=O)OCC(=O)Nc2ccc(C(N)=O)cc2)cc1,-3.63%
12,O=C(NC1CCSc2ccccc21)c1cc([N+](=O)[O-])ccc1N1CCOCC1 (centres undefined),-4.07%
13,Nc1n[nH]c(N)c1N=Nc1ccc(Cl)cc1,0.26%
14,Nc1nc(N)c(N=Nc2ccc(Cl)cc2)c(=O)[nH]1,3.75%
15,COc1cccc(NC(=O)CSc2ccc3nnc(-c4cccnc4)n3n2)c1,6.73%
16,O=C(CN(Cc1ccc(F)cc1)C(=O)CNS(=O)(=O)c1ccc(Cl)cc1)NCC1CCCO1 (centres undefined),-7.08%
17,CCN1CCN(CC(=O)N2N=C(c3cccs3)CC2c2ccc(C)cc2)C(=O)C1=O (centres undefined),12.5%
18,CCC(=O)N1N=C(c2cccs2)CC1c1ccc(C)cc1 (centres undefined),-0.72%
19,COc1ccccc1NC(=O)CCc1nnc2ccc(N3CCC4(CC3)OCCO4)nn12,-1.86%
20,CN1C(=O)CSc2ccc(NC(=O)N3CCOCC3)cc21,8.66%
21,CCC(=O)Oc1c(S(=O)(=O)c2ccc(C)cc2)c(C)nn1C(C)(C)C,11.5%
22,CCOc1ccc(Cc2nnc(SCC(=O)Nc3ccc(OC)cc3)n(N)c2=O)cc1,0.84%
23,COc1ccc(Cc2nnc(SCC(=O)Nc3ccccc3C)n(N)c2=O)cc1,-1.95%
24,N#Cc1c(N)n[nH]c1CCCN,0.78%

row,Compound,inhibition
1,Nc1c2ccccc2nc2ccccc12,-8.85% and 58.8%
2,O=C(O)c1cc(Cl)nc2ccccc12,2.9%
3,CCCCOc1ccc(OCCNC(=O)C2CCCN2C(=O)Nc2ccccc2)cc1 (centres undefined),8.66%
4,COc1cc(C(=S)N2CCOCC2)cc(OC)c1OC(=O)c1ccc(C)cc1,8.19%
5,CCCc1nc2ccccc2c(C(=O)O)c1CC,2.61%
6,COc1cc2c(cc1OC)C1(NCC2)C(=O)Nc2ccccc21 (centres undefined),4.39%
7,COc1cc2c(cc1OC)C1(Nc3c-2c(C)nn3-c2ccccc2)C(=O)Nc2ccccc21 (centres undefined),9.01%
8,COC(=O)c1sc(-c2ccccc2)cc1NC(=O)c1cc(OC)cc(OC)c1,6.45%
9,Cc1cccc(C)c1-n1c(C)nn(Cc2ccc([N+](=O)[O-])cc2)c1=O,-15.4%
10,C(=N\Nc1nc2ccccc2[nH]1)/c1ccc2c(c1)OCCO2,12.1%
11,C(=N\Nc1ccccn1)/c1ccc2c(c1)OCCO2,-4.47%
12,O=C(NN1C(=O)NC2(CCCCC2)C1=O)c1ccc(-c2ccc([N+](=O)[O-])cc2)o1,4.8%
13,CCOC(=O)C1CCCN(S(=O)(=O)c2cccc3cccnc23)C1 (centres undefined),-4.82%
14,O=C1N(CCCCN2C(=O)C3(OCCO3)c3ccccc32)c2ccccc2C12OCCO2,-3.23%
15,O=C1N(CCCN2C(=O)C3(OCCO3)c3ccccc32)c2ccccc2C12OCCO2,-3.19%
16,O=C1O[C@@H]([C@H](O)CO)C(O)=C1O,-0.84%
17,Cn1c(C(=O)NCc2ccc3c(c2)OCO3)cc2sccc21,9.66%
18,CN1OC(c2ccccc2)=C(CO)C1c1ccccc1 (centres undefined),-1.69%
19,COc1ccc(-c2c(-c3ccc(OC)c(C)c3O)n[nH]c2C)cc1,10.4%
20,O=C(NCc1ccc(Cl)cc1)c1ccc(CSc2nc3ccncc3[nH]2)cc1,5.93%
21,O=C(c1ccc(CSc2nc3ccncc3[nH]2)cc1)N1CCN(c2cccc(Cl)c2)CC1,60.3%
22,O=C(c1ccco1)N1CCCC(c2nc3c(nnn3Cc3cccc(Cl)c3)c(=O)[nH]2)C1 (centres undefined),-2.33%
23,C#CCCC(=O)c1ccccc1/C=[N+](\[O-])c1ccccc1,-2.08%
24,CCOC(=O)c1ccc(Nc2ccc([N+](=O)[O-])cn2)cc1,-5.22%

row,Compound,inhibition
1,COc1cccc(-c2n[nH]c(=S)n2Cc2ccco2)c1,8.56%
2,COCc1c(C(=O)N/N=C(/C)c2cccs2)nnn1-c1nonc1N,-8.26%
3,CCOc1ccc(NC(=O)CCC(=O)Nc2cc(OC)c(NC(=O)c3ccco3)cc2OC)cc1,20.8%
4,CCN1C(=O)[C@H]2[C@@H](c3ccc(-c4ccccc4)cc3)N[C@@](C)(C(=O)OC)[C@H]2C1=O,1.42%
5,COc1cc(CCC(C)=O)ccc1OC(=O)c1c(F)cccc1Cl,3.02%
6,COc1ccc(NC(=O)COc2ccc(/C=C/c3cc[n+](C)cc3)cc2OC)cc1,-3.55%
7,COc1cc(/C=C/c2cc[n+](C)cc2)ccc1OCC(=O)Nc1ccccc1,-0.02%
8,CCCCCCc1nc(C(N)=O)c2[nH]c(=O)n(-c3ccc(OC)cc3OC)c2n1,7.81%
9,Cc1cc(C)c(CN2CCC(n3nccc3NC(=O)C3CCOC3)CC2)cc1C (centres undefined),-0.02%
10,OC1(c2cccc(C(F)(F)F)c2)CCN(Cc2nnnn2CCc2ccccc2)CC1,1.32%
11,Cc1ccc(N2Cc3ccccc3C2=N)cc1[N+](=O)[O-],2.11%
12,COc1cc(NS(=O)(=O)c2ccc(OC)c(C)c2C)c(OC)cc1Cl,-6.31%
13,O=C(CSc1cccc2cccnc12)Nc1cccc(S(=O)(=O)N2CCOCC2)c1,-4.53%
14,Cc1cccc(NC(=O)CSc2cccc3cccnc23)c1,-1.29%
15,COc1ccc(NC(=O)CN(C)C(=O)c2cc(C)on2)cc1,2.44%
16,O=C(CC(Nc1ccccc1Cl)C(=O)OCC(=O)c1cccs1)c1ccccc1 (centres undefined),2.88%
17,O=C(OCC(=O)c1cccs1)c1ccccc1,-1.72%
18,O=C(COC(=O)c1cccs1)c1ccc2c(c1)OCCO2,-22.5%
19,COC(=O)c1ccc(-n2c(C)cc(C(=O)COC(=O)C3=COCCO3)c2C)cc1,48.5%
20,Cc1c(Cl)cccc1NC(CC(=O)c1ccccc1)C(=O)OCC(=O)c1cccs1 (centres undefined),-5.49%
21,O=C(OCC(=O)c1ccc[nH]1)C1=COCCO1,18.8%
22,Cc1cc(C(=O)CSc2n[nH]c(N)n2)c(C)n1-c1cccc(F)c1,-3.82%
23,O=C(CCC(=O)c1cccs1)OCC(=O)c1ccccc1,2.32%
24,COCCCn1c(SCC(=O)N2CCOCC2)nc2cc(Cl)ccc2c1=O,-3.72%

row,Compound,inhibition
1,CCOC(=O)CNC(=S)N(Cc1ccccc1)Cc1cccs1,2.83%
2,O=C(CN(Cc1ccccc1Cl)C(=O)c1csnn1)NCCc1ccccc1,4.65%
3,Cc1occc1C(=O)Nc1ccccc1C#N,-1.21%
4,CC(C)CCOC(=O)C1[C@H]2C(=O)N(Cc3cccs3)C[C@]23C=C[C@H]1O3 (some centres undefined),0.09%
5,O=c1c2ccccc2ncn1-c1ccc([N+](=O)[O-])cc1[N+](=O)[O-],4.34%
6,O=[N+]([O-])c1ccccc1-n1cnc2ccccc21,8.38%
7,COc1cc(C(=O)OCC(=O)NCc2ccccc2)cc(NC(=O)c2ccco2)c1OC,6.91%
8,C1=C(c2ccccc2)CCN(c2ncnc3nc[nH]c23)C1,1.26%
9,COc1ccccc1-n1c(N)c(C(N)=O)sc1=S,-2.51%
10,CC(=O)c1ccc(OC(=O)CCc2nc3ccccc3s2)cc1,-3.41%
11,CCOC(=O)N1CCN(c2ccc(Cl)c(Cl)c2)CC1,-2.84%
12,COC(=O)N1CCN(c2ccc(Cl)c(Cl)c2)CC1,-0.8%
13,N#CCCn1cc(C(=O)Nc2ccc(C(=O)O)cc2)c(-c2cc3ccccc3o2)n1,-8.4%
14,CC(C)n1cnc2c(Nc3cccc(Cl)c3)nc(NCCCO)nc21,27%
15,CC(C)C[C@H](CO)Nc1nc(Nc2cccc(Cl)c2)c2ncn(C(C)C)c2n1,62.4%
16,CC(C)(C)n1nnnc1CN1CCSCC1,1.25%
17,COC(=O)c1cc(NC2c3ncccc3C(=O)N2Cc2ccccc2)cc(C(=O)OC)c1 (centres undefined),2.2%
18,CCOC(=O)c1nnn(-c2nonc2-c2ccccc2)c1C,7.53%
19,CCOC(=O)c1sc2nc3n(c(=O)c2c1C)CCC3,-4.9%
20,Cc1c(C(=O)O)sc2nc3n(c(=O)c12)CCC(C)CC3 (centres undefined),-4.08%
21,COc1ccc(-c2cc(NCc3ccccn3)n3ncnc3n2)cc1,65.8%
22,COc1ccc(-c2cc(NCCc3ccncc3)n3ncnc3n2)cc1,-2.4%
